Key:
Test in all cases: log2 ratio of Biotin-Ahx-Ub-VS probe labelling (fragment/DMSO); higher = less target engagement (more negative = stronger competition), active = hit call of the paper (q ≤ 0.05, log2 ratio ≤ -1)
Conditions in all cases: compound concentration: 200 uM; treatment time: 3 h
USP42 = molecular target: T1, USP42 (UniProt Q9H9J4)
T1 sequence (whole entry): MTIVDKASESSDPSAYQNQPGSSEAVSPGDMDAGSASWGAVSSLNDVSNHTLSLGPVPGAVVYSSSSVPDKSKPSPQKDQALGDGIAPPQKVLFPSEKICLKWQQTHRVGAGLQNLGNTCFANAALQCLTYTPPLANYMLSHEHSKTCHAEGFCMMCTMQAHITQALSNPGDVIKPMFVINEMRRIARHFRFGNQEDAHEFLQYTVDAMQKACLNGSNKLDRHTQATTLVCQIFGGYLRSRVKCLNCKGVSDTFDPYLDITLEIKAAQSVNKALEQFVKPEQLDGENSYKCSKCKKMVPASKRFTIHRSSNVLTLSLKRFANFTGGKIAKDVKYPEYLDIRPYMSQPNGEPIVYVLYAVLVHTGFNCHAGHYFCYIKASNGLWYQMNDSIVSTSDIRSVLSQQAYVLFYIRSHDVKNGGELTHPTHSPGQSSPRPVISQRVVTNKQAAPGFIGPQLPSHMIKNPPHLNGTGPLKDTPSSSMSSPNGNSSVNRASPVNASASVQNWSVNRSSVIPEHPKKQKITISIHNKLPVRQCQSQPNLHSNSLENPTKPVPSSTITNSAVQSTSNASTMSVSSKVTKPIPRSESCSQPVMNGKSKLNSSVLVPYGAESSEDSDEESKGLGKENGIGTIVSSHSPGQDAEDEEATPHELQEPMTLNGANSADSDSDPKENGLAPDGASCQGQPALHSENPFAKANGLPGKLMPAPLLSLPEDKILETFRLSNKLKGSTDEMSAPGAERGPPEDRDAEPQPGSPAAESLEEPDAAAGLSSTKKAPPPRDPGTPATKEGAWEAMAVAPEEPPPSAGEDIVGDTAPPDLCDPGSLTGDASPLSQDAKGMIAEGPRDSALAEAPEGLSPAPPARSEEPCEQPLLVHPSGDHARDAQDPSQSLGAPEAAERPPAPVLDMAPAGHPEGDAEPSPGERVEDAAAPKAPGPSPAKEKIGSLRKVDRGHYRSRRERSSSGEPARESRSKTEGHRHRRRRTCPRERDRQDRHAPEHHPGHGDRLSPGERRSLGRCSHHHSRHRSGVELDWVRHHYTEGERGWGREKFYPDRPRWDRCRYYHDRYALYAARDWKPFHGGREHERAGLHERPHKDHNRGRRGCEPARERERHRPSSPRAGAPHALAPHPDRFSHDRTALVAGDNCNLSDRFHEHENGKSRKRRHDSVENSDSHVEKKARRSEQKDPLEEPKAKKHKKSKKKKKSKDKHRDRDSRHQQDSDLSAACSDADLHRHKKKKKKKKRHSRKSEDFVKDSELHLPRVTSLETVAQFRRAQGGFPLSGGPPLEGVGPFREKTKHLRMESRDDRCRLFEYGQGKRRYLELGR
In short: (§1)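 Labelled DUBs from HEK293T lysate were NeutrAvidin-enriched, digested with LysC and trypsin, and run by diaPASEF LC-MS/MS. Before that, each 495 µg sample in Tris/CHAPS/IGEPAL buffer with protease inhibitors was treated in triplicate with fragment at 200 µM or vehicle for 3 h, then with Biotin-Ahx-Ub-VS at 0.5 µM final for 1 h. Values are average log2 ratios of fragment over vehicle by unpaired t-test, based on global-median-normalised Spectronaut label-free quantities from proteins with ≥2 unique peptides.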

USP46 = USP46 (UniProt P62068)
In short: as §1

USP47 = molecular target: T2, USP47 (UniProt Q96K76)
T2 sequence (whole entry): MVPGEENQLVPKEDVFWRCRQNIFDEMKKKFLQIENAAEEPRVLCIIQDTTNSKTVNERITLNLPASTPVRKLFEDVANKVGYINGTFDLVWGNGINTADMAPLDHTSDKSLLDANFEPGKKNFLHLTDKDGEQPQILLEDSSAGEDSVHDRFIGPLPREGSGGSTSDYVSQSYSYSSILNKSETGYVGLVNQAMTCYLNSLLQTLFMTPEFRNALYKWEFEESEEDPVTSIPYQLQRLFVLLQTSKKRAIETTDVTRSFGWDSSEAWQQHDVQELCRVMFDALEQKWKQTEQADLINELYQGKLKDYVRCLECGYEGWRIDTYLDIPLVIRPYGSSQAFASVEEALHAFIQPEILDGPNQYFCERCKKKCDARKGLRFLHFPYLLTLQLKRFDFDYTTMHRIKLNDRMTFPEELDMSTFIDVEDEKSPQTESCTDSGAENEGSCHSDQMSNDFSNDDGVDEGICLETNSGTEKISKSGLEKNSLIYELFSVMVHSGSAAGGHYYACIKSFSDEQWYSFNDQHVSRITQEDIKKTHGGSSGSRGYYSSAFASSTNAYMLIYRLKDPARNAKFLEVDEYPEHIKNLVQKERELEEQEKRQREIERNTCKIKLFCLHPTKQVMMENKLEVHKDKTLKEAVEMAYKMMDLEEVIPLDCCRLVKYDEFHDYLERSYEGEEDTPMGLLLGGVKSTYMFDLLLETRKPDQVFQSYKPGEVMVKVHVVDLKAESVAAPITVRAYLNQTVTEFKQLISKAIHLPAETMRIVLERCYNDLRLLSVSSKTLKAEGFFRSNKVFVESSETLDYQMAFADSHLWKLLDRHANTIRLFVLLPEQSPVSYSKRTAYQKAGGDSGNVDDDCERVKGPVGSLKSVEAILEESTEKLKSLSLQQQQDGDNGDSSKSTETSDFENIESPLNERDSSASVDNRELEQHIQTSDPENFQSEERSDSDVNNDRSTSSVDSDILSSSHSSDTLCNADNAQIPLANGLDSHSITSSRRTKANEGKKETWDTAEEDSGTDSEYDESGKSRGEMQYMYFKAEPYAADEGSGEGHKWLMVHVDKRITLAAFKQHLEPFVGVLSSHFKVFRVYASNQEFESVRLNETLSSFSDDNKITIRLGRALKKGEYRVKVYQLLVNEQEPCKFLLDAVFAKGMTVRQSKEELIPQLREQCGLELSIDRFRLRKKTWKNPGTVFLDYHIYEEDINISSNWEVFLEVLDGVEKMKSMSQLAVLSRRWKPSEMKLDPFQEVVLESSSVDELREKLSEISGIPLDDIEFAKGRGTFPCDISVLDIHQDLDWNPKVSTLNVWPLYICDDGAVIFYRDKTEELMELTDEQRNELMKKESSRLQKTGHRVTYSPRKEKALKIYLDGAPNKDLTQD
In short: as §1

USP48 = molecular target: T3, USP48 (UniProt Q86UV5)
T3 sequence (whole entry): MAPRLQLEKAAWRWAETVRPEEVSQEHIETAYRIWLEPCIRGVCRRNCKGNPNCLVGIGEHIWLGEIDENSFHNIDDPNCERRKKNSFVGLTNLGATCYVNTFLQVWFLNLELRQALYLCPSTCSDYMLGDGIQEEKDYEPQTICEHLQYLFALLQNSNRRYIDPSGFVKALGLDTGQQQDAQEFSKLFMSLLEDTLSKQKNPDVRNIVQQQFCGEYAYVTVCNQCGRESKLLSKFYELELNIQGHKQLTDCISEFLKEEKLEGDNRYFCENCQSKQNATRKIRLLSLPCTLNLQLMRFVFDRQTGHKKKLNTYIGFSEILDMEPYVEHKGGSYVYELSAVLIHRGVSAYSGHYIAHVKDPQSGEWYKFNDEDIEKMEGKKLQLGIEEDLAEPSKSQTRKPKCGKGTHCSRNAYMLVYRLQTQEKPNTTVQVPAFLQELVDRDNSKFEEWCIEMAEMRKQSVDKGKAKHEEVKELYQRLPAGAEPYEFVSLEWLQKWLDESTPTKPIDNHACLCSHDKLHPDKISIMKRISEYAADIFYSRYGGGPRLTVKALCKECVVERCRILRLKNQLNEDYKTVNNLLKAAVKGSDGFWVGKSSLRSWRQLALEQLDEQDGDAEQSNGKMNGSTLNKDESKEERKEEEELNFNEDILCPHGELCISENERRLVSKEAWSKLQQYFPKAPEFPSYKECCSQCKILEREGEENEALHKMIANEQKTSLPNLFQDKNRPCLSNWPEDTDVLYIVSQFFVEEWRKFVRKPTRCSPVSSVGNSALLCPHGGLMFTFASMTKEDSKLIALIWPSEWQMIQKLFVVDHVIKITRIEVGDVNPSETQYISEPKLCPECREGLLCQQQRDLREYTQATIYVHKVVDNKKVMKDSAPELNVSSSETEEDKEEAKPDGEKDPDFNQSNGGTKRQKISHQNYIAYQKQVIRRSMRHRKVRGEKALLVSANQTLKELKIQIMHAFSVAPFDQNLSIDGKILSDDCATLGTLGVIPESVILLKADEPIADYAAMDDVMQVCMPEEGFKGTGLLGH
In short: as §1

USP5 = molecular target: T4, USP5 (UniProt P45974)
T4 sequence (whole entry): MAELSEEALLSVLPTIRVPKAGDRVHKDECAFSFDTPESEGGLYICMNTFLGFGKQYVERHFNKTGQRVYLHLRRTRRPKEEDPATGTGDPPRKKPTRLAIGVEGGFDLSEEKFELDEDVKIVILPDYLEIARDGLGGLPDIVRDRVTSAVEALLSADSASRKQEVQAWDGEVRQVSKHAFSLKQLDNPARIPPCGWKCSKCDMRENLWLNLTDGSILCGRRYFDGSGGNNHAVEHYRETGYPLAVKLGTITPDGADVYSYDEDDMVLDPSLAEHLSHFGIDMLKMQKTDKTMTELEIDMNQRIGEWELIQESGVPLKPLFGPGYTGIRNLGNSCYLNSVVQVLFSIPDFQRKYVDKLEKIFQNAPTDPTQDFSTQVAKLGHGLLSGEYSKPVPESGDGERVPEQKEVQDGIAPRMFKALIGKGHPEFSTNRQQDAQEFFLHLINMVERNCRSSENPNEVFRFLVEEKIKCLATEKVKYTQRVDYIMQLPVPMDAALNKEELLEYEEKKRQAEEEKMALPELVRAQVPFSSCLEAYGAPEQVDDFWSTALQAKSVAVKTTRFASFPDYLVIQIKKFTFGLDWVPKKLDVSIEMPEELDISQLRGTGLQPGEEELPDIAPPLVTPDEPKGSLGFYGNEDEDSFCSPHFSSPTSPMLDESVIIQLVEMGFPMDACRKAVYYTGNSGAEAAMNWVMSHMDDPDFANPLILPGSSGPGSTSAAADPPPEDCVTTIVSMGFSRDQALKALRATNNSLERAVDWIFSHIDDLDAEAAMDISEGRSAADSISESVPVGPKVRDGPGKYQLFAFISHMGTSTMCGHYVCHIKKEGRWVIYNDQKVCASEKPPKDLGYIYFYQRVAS
In short: as §1

USP54 = USP54 (UniProt Q70EL1)
In short: as §1

USP7 = USP7 (UniProt Q93009)
In short: as §1

USP8 = molecular target: T5, USP8 (UniProt P40818)
T5 sequence (whole entry): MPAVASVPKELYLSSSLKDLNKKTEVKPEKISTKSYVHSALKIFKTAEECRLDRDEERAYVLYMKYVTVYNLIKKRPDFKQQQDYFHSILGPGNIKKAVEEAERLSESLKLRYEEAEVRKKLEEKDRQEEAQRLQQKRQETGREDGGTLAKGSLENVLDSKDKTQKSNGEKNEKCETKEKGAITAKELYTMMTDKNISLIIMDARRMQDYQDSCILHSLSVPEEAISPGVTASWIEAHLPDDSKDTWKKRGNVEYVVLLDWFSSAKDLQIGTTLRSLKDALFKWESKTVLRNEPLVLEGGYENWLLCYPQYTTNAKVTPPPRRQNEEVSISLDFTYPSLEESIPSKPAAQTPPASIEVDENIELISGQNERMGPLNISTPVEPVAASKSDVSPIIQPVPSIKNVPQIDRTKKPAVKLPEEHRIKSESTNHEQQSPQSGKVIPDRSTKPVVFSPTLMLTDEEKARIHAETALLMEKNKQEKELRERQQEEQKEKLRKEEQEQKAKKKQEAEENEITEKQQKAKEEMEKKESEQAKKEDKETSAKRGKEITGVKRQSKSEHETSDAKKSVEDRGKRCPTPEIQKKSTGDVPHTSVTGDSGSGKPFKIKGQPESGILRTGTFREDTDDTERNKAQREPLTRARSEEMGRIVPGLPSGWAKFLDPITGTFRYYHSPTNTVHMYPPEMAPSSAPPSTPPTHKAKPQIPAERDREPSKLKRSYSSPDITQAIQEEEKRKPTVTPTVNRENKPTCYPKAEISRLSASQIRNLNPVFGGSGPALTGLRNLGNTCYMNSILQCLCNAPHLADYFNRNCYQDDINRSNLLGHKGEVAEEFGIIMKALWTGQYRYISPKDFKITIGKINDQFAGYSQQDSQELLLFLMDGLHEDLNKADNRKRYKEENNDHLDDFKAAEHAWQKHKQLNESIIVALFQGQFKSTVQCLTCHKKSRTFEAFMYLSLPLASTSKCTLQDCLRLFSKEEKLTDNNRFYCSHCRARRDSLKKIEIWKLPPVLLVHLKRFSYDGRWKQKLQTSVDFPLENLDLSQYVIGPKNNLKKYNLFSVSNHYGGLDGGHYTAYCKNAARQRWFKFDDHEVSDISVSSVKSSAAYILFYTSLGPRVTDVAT
In short: as §1

USP9X = USP9X (UniProt Q93008)
In short: as §1

UniProt O00487 = molecular target: UniProt O00487
In short: as §1

Measured: log2 ratio of Biotin-Ahx-Ub-VS probe labelling

USP46, sequence (P62068 whole entry): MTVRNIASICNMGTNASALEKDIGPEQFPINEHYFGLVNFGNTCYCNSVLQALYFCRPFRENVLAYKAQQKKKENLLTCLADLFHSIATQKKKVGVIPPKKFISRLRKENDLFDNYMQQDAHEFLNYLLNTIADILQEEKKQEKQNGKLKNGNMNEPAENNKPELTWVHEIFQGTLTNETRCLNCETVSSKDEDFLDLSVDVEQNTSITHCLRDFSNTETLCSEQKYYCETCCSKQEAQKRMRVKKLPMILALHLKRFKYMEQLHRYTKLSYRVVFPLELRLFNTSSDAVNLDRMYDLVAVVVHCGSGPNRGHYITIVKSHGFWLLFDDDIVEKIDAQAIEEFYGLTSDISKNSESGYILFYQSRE
USP7, sequence (Q93009 whole entry, looked up): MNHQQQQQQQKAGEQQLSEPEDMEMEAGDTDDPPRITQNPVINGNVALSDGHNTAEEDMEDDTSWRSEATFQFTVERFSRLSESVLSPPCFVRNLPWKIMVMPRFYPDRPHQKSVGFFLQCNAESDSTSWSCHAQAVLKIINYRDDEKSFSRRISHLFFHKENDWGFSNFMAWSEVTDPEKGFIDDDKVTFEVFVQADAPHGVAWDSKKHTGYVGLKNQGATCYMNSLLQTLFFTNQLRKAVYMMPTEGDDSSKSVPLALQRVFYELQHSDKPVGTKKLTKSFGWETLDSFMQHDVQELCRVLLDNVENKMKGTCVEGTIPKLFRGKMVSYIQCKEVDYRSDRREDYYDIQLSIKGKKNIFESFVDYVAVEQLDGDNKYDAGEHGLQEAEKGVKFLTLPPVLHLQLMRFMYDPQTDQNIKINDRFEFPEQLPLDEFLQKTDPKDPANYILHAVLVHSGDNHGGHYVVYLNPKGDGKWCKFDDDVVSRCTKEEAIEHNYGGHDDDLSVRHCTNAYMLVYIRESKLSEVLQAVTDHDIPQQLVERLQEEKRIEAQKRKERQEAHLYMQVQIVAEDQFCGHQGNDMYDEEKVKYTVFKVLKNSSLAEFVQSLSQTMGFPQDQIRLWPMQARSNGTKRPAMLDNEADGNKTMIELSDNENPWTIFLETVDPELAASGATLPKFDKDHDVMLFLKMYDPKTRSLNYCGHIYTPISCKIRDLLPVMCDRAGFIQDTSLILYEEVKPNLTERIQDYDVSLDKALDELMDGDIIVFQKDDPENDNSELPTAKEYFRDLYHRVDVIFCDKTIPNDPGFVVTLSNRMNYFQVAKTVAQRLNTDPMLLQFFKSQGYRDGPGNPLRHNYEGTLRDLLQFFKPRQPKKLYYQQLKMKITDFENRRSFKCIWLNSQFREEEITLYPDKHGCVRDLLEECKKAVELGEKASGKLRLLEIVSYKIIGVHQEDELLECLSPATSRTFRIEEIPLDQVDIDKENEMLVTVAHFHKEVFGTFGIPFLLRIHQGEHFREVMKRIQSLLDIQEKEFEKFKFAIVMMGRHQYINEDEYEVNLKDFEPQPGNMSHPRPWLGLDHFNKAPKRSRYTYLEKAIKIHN
UniProt O00487, sequence (O00487 whole entry): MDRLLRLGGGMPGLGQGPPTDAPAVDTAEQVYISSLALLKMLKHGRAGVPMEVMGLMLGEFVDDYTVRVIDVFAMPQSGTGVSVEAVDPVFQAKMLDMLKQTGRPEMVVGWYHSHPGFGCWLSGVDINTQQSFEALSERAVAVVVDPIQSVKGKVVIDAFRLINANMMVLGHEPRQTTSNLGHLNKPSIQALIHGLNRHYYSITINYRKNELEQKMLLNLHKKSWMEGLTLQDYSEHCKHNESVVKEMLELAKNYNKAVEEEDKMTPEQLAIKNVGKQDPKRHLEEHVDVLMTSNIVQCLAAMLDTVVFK
USP9X, sequence (Q93008 whole entry): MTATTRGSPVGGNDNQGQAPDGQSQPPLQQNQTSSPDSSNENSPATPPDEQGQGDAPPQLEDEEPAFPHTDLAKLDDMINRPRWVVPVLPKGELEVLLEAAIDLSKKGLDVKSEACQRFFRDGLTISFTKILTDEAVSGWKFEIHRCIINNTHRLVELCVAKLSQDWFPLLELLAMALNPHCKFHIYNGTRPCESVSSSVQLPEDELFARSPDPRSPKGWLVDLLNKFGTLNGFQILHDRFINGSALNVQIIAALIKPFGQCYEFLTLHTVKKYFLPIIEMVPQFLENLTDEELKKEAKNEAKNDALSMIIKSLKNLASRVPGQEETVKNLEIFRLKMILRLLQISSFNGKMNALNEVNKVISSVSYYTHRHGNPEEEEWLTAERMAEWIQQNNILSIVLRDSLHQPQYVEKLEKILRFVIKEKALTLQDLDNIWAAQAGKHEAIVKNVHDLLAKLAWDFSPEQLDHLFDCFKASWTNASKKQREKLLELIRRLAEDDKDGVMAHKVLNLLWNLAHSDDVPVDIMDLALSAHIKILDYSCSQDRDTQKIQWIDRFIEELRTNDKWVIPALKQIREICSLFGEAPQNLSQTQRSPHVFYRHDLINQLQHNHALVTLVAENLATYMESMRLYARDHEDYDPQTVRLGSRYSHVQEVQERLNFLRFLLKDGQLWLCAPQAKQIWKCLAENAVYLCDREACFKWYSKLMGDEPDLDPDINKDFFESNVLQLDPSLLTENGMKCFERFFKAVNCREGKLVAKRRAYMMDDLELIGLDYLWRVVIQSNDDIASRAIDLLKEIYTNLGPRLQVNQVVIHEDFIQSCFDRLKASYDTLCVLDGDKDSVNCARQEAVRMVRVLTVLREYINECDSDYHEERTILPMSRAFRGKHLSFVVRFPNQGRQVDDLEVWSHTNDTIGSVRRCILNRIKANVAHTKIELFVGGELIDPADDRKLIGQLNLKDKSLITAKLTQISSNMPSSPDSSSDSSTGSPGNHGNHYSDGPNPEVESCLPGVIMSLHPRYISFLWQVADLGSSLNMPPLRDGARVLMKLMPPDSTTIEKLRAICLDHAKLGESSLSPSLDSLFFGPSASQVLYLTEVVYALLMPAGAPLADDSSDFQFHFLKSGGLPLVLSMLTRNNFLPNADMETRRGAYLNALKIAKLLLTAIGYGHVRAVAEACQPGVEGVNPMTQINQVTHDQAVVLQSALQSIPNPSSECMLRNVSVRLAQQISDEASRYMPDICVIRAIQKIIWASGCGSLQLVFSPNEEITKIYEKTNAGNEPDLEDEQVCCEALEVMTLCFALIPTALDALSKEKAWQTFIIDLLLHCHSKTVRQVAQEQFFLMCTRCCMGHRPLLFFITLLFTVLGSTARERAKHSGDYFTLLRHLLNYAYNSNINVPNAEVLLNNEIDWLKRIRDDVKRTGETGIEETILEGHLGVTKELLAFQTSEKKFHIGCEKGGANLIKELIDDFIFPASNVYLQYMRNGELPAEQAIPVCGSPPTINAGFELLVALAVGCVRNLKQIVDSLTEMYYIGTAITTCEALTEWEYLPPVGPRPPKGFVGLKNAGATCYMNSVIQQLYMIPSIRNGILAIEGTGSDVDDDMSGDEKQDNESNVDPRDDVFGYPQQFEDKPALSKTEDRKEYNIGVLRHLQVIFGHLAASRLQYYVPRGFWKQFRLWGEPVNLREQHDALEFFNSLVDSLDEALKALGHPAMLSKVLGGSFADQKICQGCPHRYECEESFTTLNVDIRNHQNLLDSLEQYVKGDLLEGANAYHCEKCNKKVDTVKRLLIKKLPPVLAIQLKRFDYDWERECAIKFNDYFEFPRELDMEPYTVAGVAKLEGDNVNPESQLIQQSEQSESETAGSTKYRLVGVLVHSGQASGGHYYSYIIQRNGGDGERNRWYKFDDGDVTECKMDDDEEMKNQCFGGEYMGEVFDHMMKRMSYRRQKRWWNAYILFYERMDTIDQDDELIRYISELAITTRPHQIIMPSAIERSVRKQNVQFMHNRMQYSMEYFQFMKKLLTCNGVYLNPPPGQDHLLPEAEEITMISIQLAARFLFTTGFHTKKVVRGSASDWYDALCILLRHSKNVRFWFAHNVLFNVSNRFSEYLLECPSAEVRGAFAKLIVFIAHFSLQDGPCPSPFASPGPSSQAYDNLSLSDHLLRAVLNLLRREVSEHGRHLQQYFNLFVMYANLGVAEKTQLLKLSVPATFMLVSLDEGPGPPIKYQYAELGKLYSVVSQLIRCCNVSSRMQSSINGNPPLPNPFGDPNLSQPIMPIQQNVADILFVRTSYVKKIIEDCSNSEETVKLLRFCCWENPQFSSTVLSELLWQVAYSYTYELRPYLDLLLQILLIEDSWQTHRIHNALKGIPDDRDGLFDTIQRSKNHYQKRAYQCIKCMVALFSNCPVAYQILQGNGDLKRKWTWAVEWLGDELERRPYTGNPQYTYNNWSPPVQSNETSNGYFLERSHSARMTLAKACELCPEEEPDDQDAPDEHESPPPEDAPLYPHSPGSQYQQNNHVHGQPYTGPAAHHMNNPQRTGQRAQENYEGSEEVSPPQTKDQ

CS(=O)(=O)c1ccc(NC(=O)CCl)cc1
inactive: USP42 0.0549 | USP46 0.119 | USP47 -0.0487 | USP48 -0.946 | USP5 0.0085 | USP54 0.431 | USP7 -0.156 | USP8 0.012 | USP9X -0.388 | UniProt O00487 -0.115

Source: the supplement of paper PMC11732987, “Enantioselective OTUD7B fragment discovery through chemoproteomics screening and high-throughput optimisation” (Communications Chemistry, 2025)
